Reference: PubChem BioAssay (NCI)
The panel holds about 83,000 compounds, 20% with a hit somewhere; the sample as a whole holds those more often.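 How to read the values: 0–100, growth inhibition (40 = 60% inhibited); 0, no net growth; -100 to 0, cell death (-40 = 40% of starting cells died; -100 = all dead).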 Active and inactive are the calls of the source. The calls were made as follows: active = growth percent below 10; inactive = the rest.

Assays:
Assay in all cases: NCI-60 one-dose screen, 48 h (100 = growth as untreated, 0 = no growth, -100 = all killed)
Settings in all cases: 10 µM unless noted
HCT-15 colon = test system: HCT-15 colon
HT29 colon = test system: HT29 colon
SNB-75 CNS = test system: SNB-75 CNS
SNB-19 CNS = test system: SNB-19 CNS
U251 CNS = test system: U251 CNS
PC-3 prostate = test system: PC-3 prostate
SK-MEL-5 melanoma = test system: SK-MEL-5 melanoma
UACC-62 melanoma = test system: UACC-62 melanoma
LOX IMVI melanoma = test system: LOX IMVI melanoma
SK-MEL-28 melanoma = test system: SK-MEL-28 melanoma
SK-MEL-2 melanoma = test system: SK-MEL-2 melanoma
EKVX NSCLC = test system: EKVX NSCLC
SN12C renal = test system: SN12C renal
UO-31 renal = test system: UO-31 renal
TK-10 renal = test system: TK-10 renal
ACHN renal = test system: ACHN renal
CAKI-1 renal = test system: CAKI-1 renal
A498 renal = test system: A498 renal
CCRF-CEM leukemia = test system: CCRF-CEM leukemia
MOLT-4 leukemia = test system: MOLT-4 leukemia

Measured: growth

Cc1ccc(C[P+](c2ccccc2)(c2ccccc2)c2ccccc2)cc1
active: HT29 colon 2.44% | SNB-75 CNS -3.92% | U251 CNS 7.54% | PC-3 prostate 4.25% | SK-MEL-5 melanoma -66.3% | UACC-62 melanoma 6.79% | SK-MEL-28 melanoma 9.82% | SK-MEL-2 melanoma -4.59% | EKVX NSCLC 6.8% | SN12C renal 4.76% | CCRF-CEM leukemia 9.9% | MOLT-4 leukemia -31.4%
inactive: HCT-15 colon 82.5% | SNB-19 CNS 19.9% | LOX IMVI melanoma 15.4% | UO-31 renal 88.1% | TK-10 renal 30.5% | ACHN renal 24.4% | CAKI-1 renal 44.8% | A498 renal 27.5%

O=C1NC2(Nc3ccccc31)C(=O)Nc1c(Cl)cc(Cl)cc12 (stereo not given)
inactive: HCT-15 colon 108% | HT29 colon 107% | SNB-75 CNS 80% | SNB-19 CNS 104% | U251 CNS 104% | PC-3 prostate 103% | SK-MEL-5 melanoma 99.9% | UACC-62 melanoma 101% | LOX IMVI melanoma 95.9% | SK-MEL-28 melanoma 118% | SK-MEL-2 melanoma 119% | EKVX NSCLC 98.8% | SN12C renal 106% | UO-31 renal 78.5% | TK-10 renal 206% | ACHN renal 107% | CAKI-1 renal 85.1% | A498 renal 106% | CCRF-CEM leukemia 103% | MOLT-4 leukemia 93%

Cc1[nH]c(C(=O)Nc2ccc(C(=O)N3CCN(c4cc5c(cc4F)c(=O)c(C(=O)O)cn5C4CC4)CC3)cc2OC(C)C)c(Cl)c1Cl
inactive: HCT-15 colon 18.1% | HT29 colon 37.3% | SNB-75 CNS 67.8% | SNB-19 CNS 89.8% | U251 CNS 36.4% | PC-3 prostate 59.1% | SK-MEL-5 melanoma 75.3% | UACC-62 melanoma 81.8% | LOX IMVI melanoma 21.6% | SK-MEL-28 melanoma 86.6% | SK-MEL-2 melanoma 105% | EKVX NSCLC 80.5% | SN12C renal 31.2% | UO-31 renal 56.2% | TK-10 renal 82.7% | ACHN renal 67.9% | CAKI-1 renal 74.8% | A498 renal 55.6% | CCRF-CEM leukemia 53% | MOLT-4 leukemia 93.3%

Cc1ccc(CNc2ccc3nc(CCC4CCCCC4)[nH]c3c2)cc1
inactive: HCT-15 colon 12.7% | SNB-75 CNS 79.7% | SNB-19 CNS 58.4% | U251 CNS 29.8% | PC-3 prostate 38.5% | UACC-62 melanoma 32.9% | LOX IMVI melanoma 50.1% | SK-MEL-28 melanoma 38.5% | SK-MEL-2 melanoma 58.8% | EKVX NSCLC 53.4% | SN12C renal 45.7% | UO-31 renal 23.8% | TK-10 renal 54.8% | ACHN renal 47.8% | CAKI-1 renal 35.8% | A498 renal 57.5% | CCRF-CEM leukemia 39.9% | MOLT-4 leukemia 19.5%
active: HT29 colon 9.91% | SK-MEL-5 melanoma -19.5%

N#CSc1c[nH]c2cccc(/C=C/C(=O)/C=C(/C=C/c3cccc4[nH]cc(SC#N)c34)OB(F)F)c12
inactive: SNB-19 CNS 19.1% | A498 renal 28.2%
active: HCT-15 colon -73.6% | HT29 colon -74.5% | SNB-75 CNS -31.5% | U251 CNS -83.3% | PC-3 prostate -19.6% | SK-MEL-5 melanoma -74.1% | UACC-62 melanoma -50.5% | LOX IMVI melanoma -85.4% | SK-MEL-28 melanoma -47.9% | SK-MEL-2 melanoma -65% | EKVX NSCLC -10.4% | SN12C renal -21.8% | UO-31 renal -76% | TK-10 renal -51.7% | ACHN renal -48.9% | CAKI-1 renal -12.5% | CCRF-CEM leukemia -10.9% | MOLT-4 leukemia -14.4%

Nc1n[nH]c2ccc([C@H]3[C@@H]4C5CCC(C5)[C@@H]4c4c(ccc5[nH]ncc45)N3S(=O)(=O)C3CC3)cc12 (stereo not given in full)
active: HT29 colon 9.97% | SNB-75 CNS -10.3% | SK-MEL-5 melanoma -22.4% | LOX IMVI melanoma 8.72% | A498 renal -29.2%
inactive: HCT-15 colon 12.3% | SNB-19 CNS 23.2% | U251 CNS 17.7% | PC-3 prostate 28.3% | UACC-62 melanoma 32.5% | SK-MEL-28 melanoma 52.7% | SK-MEL-2 melanoma 53.2% | EKVX NSCLC 29.8% | SN12C renal 29.1% | UO-31 renal 43% | TK-10 renal 61.7% | ACHN renal 18.5% | CAKI-1 renal 26.2% | CCRF-CEM leukemia 16.2% | MOLT-4 leukemia 19%

COc1ccc(Nc2nc(-c3cc(O)c(C)c(C)c3O)cs2)cc1
inactive: HCT-15 colon 50.4% | HT29 colon 105% | SNB-75 CNS 78.8% | SNB-19 CNS 102% | U251 CNS 70.2% | PC-3 prostate 43.9% | SK-MEL-5 melanoma 82.3% | UACC-62 melanoma 68.9% | LOX IMVI melanoma 61.5% | SK-MEL-28 melanoma 99.5% | SK-MEL-2 melanoma 94.9% | EKVX NSCLC 89.2% | SN12C renal 88.4% | UO-31 renal 74.7% | TK-10 renal 114% | ACHN renal 82.2% | CAKI-1 renal 51.6% | A498 renal 101% | CCRF-CEM leukemia 17.8% | MOLT-4 leukemia 25.7%

COC(CC(F)F)c1cn(S(=O)(=O)c2ccc(C)cc2)c2ccccc12 (stereo not given)
inactive: HCT-15 colon 20% | SNB-75 CNS 18.6% | SNB-19 CNS 29.2% | U251 CNS 19.6% | PC-3 prostate 21.3% | SK-MEL-5 melanoma 34.1% | UACC-62 melanoma 32.1% | LOX IMVI melanoma 40.7% | SK-MEL-28 melanoma 44.7% | SK-MEL-2 melanoma 41.3% | EKVX NSCLC 48.3% | SN12C renal 43.3% | UO-31 renal 33.8% | TK-10 renal 59.3% | ACHN renal 51% | CAKI-1 renal 37.4% | A498 renal 42.3% | CCRF-CEM leukemia 11.1% | MOLT-4 leukemia 22.3%
active: HT29 colon 4.89%

C=C1C(=O)O[C@H]2[C@H]1CC/C(COC(=O)NCc1ccc(Cn3c(=O)sn(CCCCC)c3=O)cc1)=C\CC[C@@]1(C)O[C@@H]21
inactive: HCT-15 colon 16.8% | SNB-75 CNS 74.4% | SNB-19 CNS 85.9% | U251 CNS 52% | PC-3 prostate 46.4% | SK-MEL-5 melanoma 91.6% | UACC-62 melanoma 46.5% | SK-MEL-28 melanoma 47% | SK-MEL-2 melanoma 76.3% | EKVX NSCLC 84.3% | SN12C renal 22.8% | ACHN renal 26.5% | CAKI-1 renal 36.4% | A498 renal 84.9%
active: HT29 colon -33.4% | LOX IMVI melanoma -11.6% | UO-31 renal 6.58% | TK-10 renal 2.53% | CCRF-CEM leukemia -22% | MOLT-4 leukemia -15%

Cc1cc(N2CCN(CCNc3ccnc4cc(Cl)ccc34)CC2)nc(N2CCOCC2)n1
inactive: HCT-15 colon 27.4% | HT29 colon 20.7% | SNB-75 CNS 88.3% | SNB-19 CNS 89.9% | U251 CNS 64.5% | PC-3 prostate 65.1% | SK-MEL-5 melanoma 25.4% | UACC-62 melanoma 60.2% | LOX IMVI melanoma 13.7% | SK-MEL-28 melanoma 77.5% | SK-MEL-2 melanoma 83.8% | EKVX NSCLC 65.4% | SN12C renal 73% | UO-31 renal 43.7% | TK-10 renal 84.9% | ACHN renal 77.3% | CAKI-1 renal 57.9% | A498 renal 45.2% | CCRF-CEM leukemia 75.5% | MOLT-4 leukemia 47.6%

CSc1nc2ncc([N+](=O)[O-])c(=O)n2[nH]1
inactive: HCT-15 colon 105% | HT29 colon 107% | SNB-75 CNS 93% | SNB-19 CNS 103% | U251 CNS 102% | PC-3 prostate 98.1% | SK-MEL-5 melanoma 103% | UACC-62 melanoma 101% | LOX IMVI melanoma 101% | SK-MEL-28 melanoma 105% | SK-MEL-2 melanoma 107% | EKVX NSCLC 100% | SN12C renal 108% | UO-31 renal 87.5% | TK-10 renal 97.8% | ACHN renal 103% | CAKI-1 renal 92.8% | A498 renal 88.3% | CCRF-CEM leukemia 99.6% | MOLT-4 leukemia 129%

CCCCNC(=O)Oc1ccc(/C(=C(/C)Cc2ccc(OC)cc2)c2ccc(OCCN(CC)CC)cc2)cc1
inactive: HCT-15 colon 41% | SNB-75 CNS 69.1% | SNB-19 CNS 87.7% | U251 CNS 59% | PC-3 prostate 62.1% | SK-MEL-5 melanoma 79.1% | UACC-62 melanoma 84.7% | LOX IMVI melanoma 74.9% | SK-MEL-28 melanoma 82.8% | SK-MEL-2 melanoma 102% | EKVX NSCLC 83.9% | SN12C renal 83.8% | UO-31 renal 58.4% | TK-10 renal 79.7% | ACHN renal 91.1% | CAKI-1 renal 89.9% | A498 renal 102% | CCRF-CEM leukemia 49.3% | MOLT-4 leukemia 48.3%
active: HT29 colon 6.03%

O=C(COc1ccc(-c2nc3cc(Cl)c(Cl)cc3[nH]2)cc1)N=Nc1c(O)[nH]c2ccc(Cl)cc12
inactive: HCT-15 colon 80.3% | HT29 colon 33.4% | SNB-75 CNS 68.5% | SNB-19 CNS 56.7% | U251 CNS 34.2% | PC-3 prostate 61.2% | SK-MEL-5 melanoma 85.6% | UACC-62 melanoma 91.6% | LOX IMVI melanoma 60.8% | SK-MEL-28 melanoma 73.7% | SK-MEL-2 melanoma 90.2% | EKVX NSCLC 96.8% | SN12C renal 74.5% | UO-31 renal 94.4% | TK-10 renal 91.4% | ACHN renal 71.8% | CAKI-1 renal 76.3% | A498 renal 91.3% | CCRF-CEM leukemia 24.2% | MOLT-4 leukemia 47%

Cc1cc(=O)n(C(=O)Nc2ccccc2Cl)c2cc(O)ccc12
inactive: HCT-15 colon 107% | HT29 colon 108% | SNB-75 CNS 93.7% | SNB-19 CNS 97% | U251 CNS 98.6% | PC-3 prostate 93.6% | SK-MEL-5 melanoma 101% | UACC-62 melanoma 101% | LOX IMVI melanoma 99.1% | SK-MEL-28 melanoma 107% | SK-MEL-2 melanoma 118% | EKVX NSCLC 108% | SN12C renal 98.5% | UO-31 renal 76.9% | TK-10 renal 101% | ACHN renal 100% | CAKI-1 renal 92.3% | A498 renal 109% | CCRF-CEM leukemia 93.9% | MOLT-4 leukemia 110%

COc1cc(C2CC(c3ccc(Nc4nc(Nc5ccc(Cl)cc5)nc(Nc5ccc(Cl)cc5)n4)cc3)=NN2C(C)=O)cc(OC)c1OC (stereo not given)
inactive: HCT-15 colon 88.9% | HT29 colon 97.2% | SNB-75 CNS 106% | SNB-19 CNS 102% | U251 CNS 93.6% | PC-3 prostate 89.9% | SK-MEL-5 melanoma 81.3% | UACC-62 melanoma 90.1% | LOX IMVI melanoma 105% | SK-MEL-28 melanoma 119% | SK-MEL-2 melanoma 80.4% | EKVX NSCLC 94% | SN12C renal 102% | UO-31 renal 84.8% | TK-10 renal 118% | ACHN renal 96.7% | CAKI-1 renal 90.4% | A498 renal 113% | CCRF-CEM leukemia 101% | MOLT-4 leukemia 79%
